Consider eight compounds from PubChem BioAssay (EPA / NIEHS).

Records with an inconclusive call do not appear. Active and inactive are the calls of the source. Rule for the calls: active = hit-call score of the fitted dose curve at least 0.9, where 1 is the maximum; inconclusive = response in the unintended direction; inactive = score below 0.9.

In one assay the test system is rat CYP2B1, gene 24300. Kind of assay: NVS_ADME_rCYP2B1: NovaScreen (NVS) CYP450-related Enzyme Activity (ADME) Assay for rat CYP2B1 (AID 2283117). Put shortly: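 Recombinant rat CYP2B1 with fluorogenic substrate, read at 0.75 h. Primary screen in duplicate at 10 uM; compounds meeting threshold (e.g., 30% inhibition) re-run in concentration-response up to 20 uM. Fitted against acetonitrile control.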

In another assay the test system is rat CYP3A1, gene 25642. Kind of assay: NVS_ADME_rCYP3A1: NovaScreen (NVS) CYP450-related Enzyme Activity (ADME) Assay for rat CYP3A1 (AID 2283126). In outline:
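Cell-free recombinant CYP assay with fluorescent substrate, read 0.5 h after dosing. Screened at 10 uM in duplicate, hits at up to 20 uM in concentration-response; loss of signal versus acetonitrile baseline.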

In assay [1] the target is rat CYP3A2, Cyp3a2 (gene 266682) (UniProt P05183). Kind of assay: NVS_ADME_rCYP3A2: NovaScreen (NVS) CYP450-related Enzyme Activity (ADME) Assay for rat CYP3A2 (AID 2283128). The protocol: NVS_ADME_rCYP3A2 is a biochemical, single-readout assay that uses extracted gene-proteins in a cell-free assay. Measurements were taken 0.5 hour after chemical dosing in a 96-well plate.NVS_ADME_rCYP3A2 is one of one assay component(s) measured or calculated from the NVS_ADME_rCYP3A2 assay. It is designed to make measurements of enzyme activity, a form of enzyme reporter, as detected with fluorescence intensity signals by Fluorescence technology.Data from the assay component NVS_ADME_rCYP3A2 was analyzed into 1 assay endpoint. This assay endpoint, NVS_ADME_rCYP3A2, was analyzed in the positive analysis fitting direction relative to Acetonitrile as the negative control and baseline of activity. Using a type of enzyme reporter, loss-of-signal activity can be used to understand changes in the enzymatic activity as they relate to the gene Cyp3a2. Furthermore, this assay endpoint can be referred to as a primary readout, because this assay has produced multiple assay endpoints where this one serves a enzymatic activity function. To generalize the intended target to other relatable targets, this assay endpoint is annotated to the cyp intended target family, where the subfamily is xenobiotic metabolism. […]
Sequence of rat CYP3A2, Cyp3a2 (gene 266682) (P05183 whole entry, looked up): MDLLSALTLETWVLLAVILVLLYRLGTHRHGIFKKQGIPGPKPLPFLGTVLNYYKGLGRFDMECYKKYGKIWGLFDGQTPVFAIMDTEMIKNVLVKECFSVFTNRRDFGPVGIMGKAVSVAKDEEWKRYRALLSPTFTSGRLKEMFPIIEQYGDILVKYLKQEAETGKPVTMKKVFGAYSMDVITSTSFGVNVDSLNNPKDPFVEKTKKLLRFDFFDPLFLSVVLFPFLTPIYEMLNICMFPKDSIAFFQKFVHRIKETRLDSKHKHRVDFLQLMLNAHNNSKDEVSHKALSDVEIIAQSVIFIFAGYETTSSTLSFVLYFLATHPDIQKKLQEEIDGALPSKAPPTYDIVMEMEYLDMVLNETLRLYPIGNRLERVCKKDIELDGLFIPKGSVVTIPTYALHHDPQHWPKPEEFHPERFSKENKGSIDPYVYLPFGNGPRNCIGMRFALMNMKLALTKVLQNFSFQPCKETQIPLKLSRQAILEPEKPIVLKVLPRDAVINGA

The target of assay [2] is human Acetylcholinesterase (AChE), ACHE (gene 43) (UniProt P22303). Briefly: NVS_ENZ_hAChE: NovaScreen (NVS) Enzymatic Assay for human Acetylcholinesterase (AChE) (AID 2283129). In outline: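 Cell-free colorimetric enzyme-activity assay; compounds read 0.33 hour after dosing, loss of signal vs DMSO baseline. Primary screen in duplicate at 25 uM single concentration, with active compounds retested in concentration series.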
Sequence of human Acetylcholinesterase (AChE), ACHE (gene 43) (P22303 whole entry, looked up): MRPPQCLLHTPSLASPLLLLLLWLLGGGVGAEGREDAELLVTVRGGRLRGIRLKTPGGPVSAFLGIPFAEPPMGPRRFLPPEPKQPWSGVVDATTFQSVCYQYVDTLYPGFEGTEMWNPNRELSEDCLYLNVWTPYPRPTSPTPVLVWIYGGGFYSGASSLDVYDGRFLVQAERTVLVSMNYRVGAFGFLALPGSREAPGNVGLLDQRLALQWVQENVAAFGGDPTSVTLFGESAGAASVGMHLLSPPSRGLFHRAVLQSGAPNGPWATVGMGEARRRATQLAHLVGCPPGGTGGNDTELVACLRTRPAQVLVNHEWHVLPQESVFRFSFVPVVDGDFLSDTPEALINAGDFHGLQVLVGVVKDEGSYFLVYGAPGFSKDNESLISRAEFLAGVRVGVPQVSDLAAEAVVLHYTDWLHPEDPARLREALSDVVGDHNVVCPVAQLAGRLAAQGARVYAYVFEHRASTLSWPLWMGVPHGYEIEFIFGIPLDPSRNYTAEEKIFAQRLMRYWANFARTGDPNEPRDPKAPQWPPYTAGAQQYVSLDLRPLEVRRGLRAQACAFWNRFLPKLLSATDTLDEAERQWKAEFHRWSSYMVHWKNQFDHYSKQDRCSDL

In assay [3] the target is human AMP-activated Protein Kinase, alpha 1 (AMPKa1), PRKAA1 (gene 5562) (UniProt Q13131). Briefly: NVS_ENZ_hAMPKa1: NovaScreen (NVS) Enzymatic Assay for human AMP-activated Protein Kinase, alpha 1 (AMPKa1) (AID 2283130). Put shortly:
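Recombinant human AMPKα1 activity was measured cell-free by fluorescent substrate conversion with electrophoretic mobility-shift separation, 1 h after dosing. Duplicate single-point screening was at 25 uM; actives (≥30% inhibition) were retested in concentration-response up to 50 uM.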

Assay [4] addresses human Caspase 5 (CASP5), CASP5 (gene 838) (UniProt P51878). Briefly: NVS_ENZ_hCASP5: NovaScreen (NVS) Enzymatic Assay for human Caspase 5 (CASP5) (AID 2283137). Put shortly:
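Recombinant E. coli-expressed human caspase 5 in a cell-free enzyme assay; fluorescence intensity read 2 hours after chemical dosing. Single-concentration duplicate screen at 25 uM, then concentration-response up to 50 uM for hits; DMSO negative control.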

In assay [5] the target is human AKT serine/threonine Kinase 2 (AKT2), AKT2 (gene 208) (UniProt P31751). Kind of assay: NVS_ENZ_hAKT2: NovaScreen (NVS) Enzymatic Assay for human AKT serine/threonine Kinase 2 (AKT2) (AID 2283141). Put shortly:
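Cell-free fluorescence/electrophoretic mobility shift readout of recombinant human AKT2 activity, 1 h after chemical dosing. Duplicate primary screen at 25 uM, then singleton concentration-response up to 50 uM; loss of signal versus DMSO baseline.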

Sequence of human AMP-activated Protein Kinase, alpha 1 (AMPKa1), PRKAA1 (gene 5562) (Q13131 whole entry, looked up): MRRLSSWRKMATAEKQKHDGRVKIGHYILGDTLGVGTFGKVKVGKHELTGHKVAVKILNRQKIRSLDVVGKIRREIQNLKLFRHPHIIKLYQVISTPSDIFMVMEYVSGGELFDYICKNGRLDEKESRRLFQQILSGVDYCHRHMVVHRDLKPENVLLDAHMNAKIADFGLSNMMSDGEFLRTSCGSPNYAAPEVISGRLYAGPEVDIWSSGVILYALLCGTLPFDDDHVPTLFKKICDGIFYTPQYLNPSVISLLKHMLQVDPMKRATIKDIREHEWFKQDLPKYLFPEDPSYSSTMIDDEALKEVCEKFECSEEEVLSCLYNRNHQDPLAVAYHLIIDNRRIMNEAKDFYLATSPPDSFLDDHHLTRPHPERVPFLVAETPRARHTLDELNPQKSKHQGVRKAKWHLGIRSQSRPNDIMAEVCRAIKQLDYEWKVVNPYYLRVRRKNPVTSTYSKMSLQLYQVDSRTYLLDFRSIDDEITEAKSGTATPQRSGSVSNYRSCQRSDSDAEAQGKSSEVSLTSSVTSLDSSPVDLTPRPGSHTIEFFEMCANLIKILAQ
Sequence of human Caspase 5 (CASP5), CASP5 (gene 838) (P51878 whole entry, looked up): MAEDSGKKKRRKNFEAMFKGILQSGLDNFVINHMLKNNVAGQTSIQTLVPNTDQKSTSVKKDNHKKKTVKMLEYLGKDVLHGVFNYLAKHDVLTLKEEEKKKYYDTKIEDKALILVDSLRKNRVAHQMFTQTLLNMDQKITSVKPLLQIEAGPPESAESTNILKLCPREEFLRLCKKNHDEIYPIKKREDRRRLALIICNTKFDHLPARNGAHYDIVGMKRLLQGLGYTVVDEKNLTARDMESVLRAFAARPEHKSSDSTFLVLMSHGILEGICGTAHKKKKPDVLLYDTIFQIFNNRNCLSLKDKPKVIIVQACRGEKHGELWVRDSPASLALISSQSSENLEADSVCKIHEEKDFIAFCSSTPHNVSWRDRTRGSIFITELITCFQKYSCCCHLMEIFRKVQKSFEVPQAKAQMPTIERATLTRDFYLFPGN
Sequence of human AKT serine/threonine Kinase 2 (AKT2), AKT2 (gene 208) (P31751 whole entry, looked up): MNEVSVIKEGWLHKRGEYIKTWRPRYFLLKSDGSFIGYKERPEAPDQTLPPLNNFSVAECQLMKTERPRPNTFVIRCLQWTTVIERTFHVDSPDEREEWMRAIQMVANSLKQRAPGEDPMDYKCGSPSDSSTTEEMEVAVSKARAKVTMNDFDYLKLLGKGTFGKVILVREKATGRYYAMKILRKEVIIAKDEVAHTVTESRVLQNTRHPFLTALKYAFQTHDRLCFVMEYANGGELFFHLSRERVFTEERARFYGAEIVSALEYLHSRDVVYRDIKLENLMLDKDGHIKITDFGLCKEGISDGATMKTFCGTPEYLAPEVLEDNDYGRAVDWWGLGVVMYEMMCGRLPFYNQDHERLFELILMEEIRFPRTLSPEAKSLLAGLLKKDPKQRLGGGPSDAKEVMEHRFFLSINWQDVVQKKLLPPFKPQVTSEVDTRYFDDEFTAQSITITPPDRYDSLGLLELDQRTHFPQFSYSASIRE

For the compound `O=c1ssc(Cl)c1Cl`, the call with rat CYP2B1, gene 24300 was inactive.

As a reminder, the AC50 is the concentration at which the activity in the assay is half-maximal. `CO/N=C(/C(=O)OC)c1ccccc1COc1ccccc1C`: the result in the assay on rat CYP2B1, gene 24300 was inactive. Also, the AC50 was 6.96 µM (active) with rat CYP3A1, gene 25642 and 6.28 µM (active) in assay [1]. Regarding `CCCCN(CCCC)SN(C)C(=O)Oc1cccc2c1OC(C)(C)C2`, in assay [2], the concentration at half-maximal activity (AC50) was 1.31 µM (active). Take `CSC(C)(C)C=NO`: the outcome in assay [3] was inactive. As to `O=P1(N(CCCl)CCCl)NCCCO1` (stereo not given), the outcome in assay [3] was inactive. Turning to `CCOP(=S)(S)OCC`, the outcome in assay [4] was inactive. For `Cc1ccc2c(c1N)C(=O)c1ccccc1C2=O`, in assay [4], the AC50 is 6.72 µM (active). As for `CC(C)(C)c1ccc(O)cc1`, the compound was classed as inactive in assay [5].
